Data taken from PubChem BioAssay AID743445 (Broad Institute, 2014).
The campaign covered roughly 310,000 compounds. About 1,700 (0.55%) were called active. No stated cut-off is given here; in the data, active means inhibition above about 50%; inactive means the rest. For the sample, actives were picked, then their nearest neighbours and some compounds at random.

target: Histone-lysine N-methyltransferase NSD2 (Homo sapiens) (UniProt O96028); experiment: NSD2 histone methyltransferase inhibitors, primary screen, biochemical, AlphaScreen, single concentration, set 2 (AID 743445); details: NSD2 peptide methylation, 120 min, at 12.5 µM, stronger effect = higher value
Sequence (O96028 whole entry, looked up): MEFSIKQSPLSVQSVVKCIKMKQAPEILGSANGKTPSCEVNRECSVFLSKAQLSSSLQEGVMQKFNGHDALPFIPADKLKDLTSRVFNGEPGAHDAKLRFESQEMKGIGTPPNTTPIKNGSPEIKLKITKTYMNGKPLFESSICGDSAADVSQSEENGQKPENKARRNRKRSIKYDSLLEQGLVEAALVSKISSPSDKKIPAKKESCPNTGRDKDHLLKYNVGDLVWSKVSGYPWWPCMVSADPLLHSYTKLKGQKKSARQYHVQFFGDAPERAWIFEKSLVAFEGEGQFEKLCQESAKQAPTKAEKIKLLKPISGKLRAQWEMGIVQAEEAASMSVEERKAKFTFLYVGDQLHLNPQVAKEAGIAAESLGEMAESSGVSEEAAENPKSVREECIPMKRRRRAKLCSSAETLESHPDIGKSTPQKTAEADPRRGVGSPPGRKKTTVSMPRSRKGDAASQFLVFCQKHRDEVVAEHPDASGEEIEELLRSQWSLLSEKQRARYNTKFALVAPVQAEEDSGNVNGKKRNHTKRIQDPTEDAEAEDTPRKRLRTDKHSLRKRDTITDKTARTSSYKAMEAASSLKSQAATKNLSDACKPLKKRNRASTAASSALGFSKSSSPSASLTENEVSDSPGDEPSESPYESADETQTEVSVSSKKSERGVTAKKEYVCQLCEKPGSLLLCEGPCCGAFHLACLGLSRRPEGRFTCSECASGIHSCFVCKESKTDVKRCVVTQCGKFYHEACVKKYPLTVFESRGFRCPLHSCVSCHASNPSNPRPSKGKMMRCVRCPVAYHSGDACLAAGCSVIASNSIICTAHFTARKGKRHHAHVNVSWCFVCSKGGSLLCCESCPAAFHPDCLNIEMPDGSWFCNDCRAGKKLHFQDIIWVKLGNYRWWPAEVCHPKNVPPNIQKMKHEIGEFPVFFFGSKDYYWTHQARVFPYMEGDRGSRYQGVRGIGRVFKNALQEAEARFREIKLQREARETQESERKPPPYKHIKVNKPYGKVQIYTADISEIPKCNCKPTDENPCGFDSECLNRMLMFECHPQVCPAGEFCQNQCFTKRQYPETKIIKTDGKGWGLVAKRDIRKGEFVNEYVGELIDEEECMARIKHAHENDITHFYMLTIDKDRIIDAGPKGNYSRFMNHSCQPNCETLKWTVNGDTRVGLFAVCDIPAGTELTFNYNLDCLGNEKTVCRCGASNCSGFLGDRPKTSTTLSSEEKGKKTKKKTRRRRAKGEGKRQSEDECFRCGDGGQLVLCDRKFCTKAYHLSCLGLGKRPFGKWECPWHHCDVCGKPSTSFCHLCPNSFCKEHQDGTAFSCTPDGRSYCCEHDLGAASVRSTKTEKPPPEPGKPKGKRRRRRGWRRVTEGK

SMILES | inhibition
O=C(NC(c1ccc(Cl)cc1)c1cnccn1)C1CCN(Cc2ccc(Cl)cc2)CC1 (configuration not stated) | -0.128% (inactive)
Cc1[nH]n(-c2ccccc2)c(=O)c1N=Nc1ccccc1C(=O)N1CCCCC1 | 56.8% (active)
Cc1ccc(NC(=O)Cc2cccc(F)c2)c(S(=O)(=O)N2CCOCC2)c1 | -1.61% (inactive)
O=C1C=CC(=O)N1c1ccc(N2CCCCC2)cc1 | 51.2% (active)
Fc1ccc2nc(COCc3nc4ccc(F)cc4[nH]3)[nH]c2c1 | -1.4% (inactive)
CCNC(=O)C1(C)CCCN(C(=O)c2c(C)noc2C)C1 (configuration not stated) | -2.53% (inactive)
COc1ccc(N2CCN(CCNS(=O)(=O)c3ccc(C(C)(C)C)cc3)CC2)cc1 | 9.53% (inactive)
O=C(CCCCCN1C(=O)C2C3C=CC(C3)C2C1=O)Nc1ccccc1 (configuration not stated) | -10.2% (inactive)
COC(CNC(=O)[C@H](Cc1ccccc1)NC1(C(=O)NC2CCCCC2)CCCCC1)OC | -1.53% (inactive)
COC(=O)CCCCC1=CCC2C(=O)C=C(O)C2C1 (configuration not stated) | 62.2% (active)
O=C(NC1CCCCC1)c1ccc(-c2ccc(Cl)cc2)o1 | -1.75% (inactive)
CC1(C(=O)Nc2cccc3c2CCCC3)CCN1C(=O)CCc1ccc(Cl)cc1Cl (configuration not stated) | -2.57% (inactive)
CCOc1cc(/C=C/C(=O)OCC(=O)NCCN2C(=O)CSC2=O)ccc1OCC(C)C | 128% (active)
Cc1cc(=O)[nH]c(SCC(=O)Nc2ccc(F)cc2F)n1 | -12.4% (inactive)
N#Cc1ccc(CSc2ncccn2)cc1 | 67.5% (active)
O=[N+]([O-])c1ccccc1NCc1ccc(Cl)cc1 | 7.1% (inactive)
Clc1ccc(C2=CSC3=Nc4cccc5cccc(c45)N23)cc1 | 125% (active)
C/C(=N/NC(=O)CCc1ccccc1)c1ccco1 | 51.2% (active)
CCN(CC)CCCC(C)n1c2nc(=O)[nH]c(=O)c-2nc2cc(Cl)ccc21 (configuration not stated) | 187% (active)
N#Cc1ccc(CSc2nnc3ccccn23)cc1 | -1.73% (inactive)
COc1cccc(-c2ccc3c(c2)N(Cc2ccccc2OC)C(=O)C(C)S3)c1 (configuration not stated) | -0.375% (inactive)
Cc1cc(C)cc(-c2nnc(SCC(=O)NC3CC3)o2)c1 | 0.103% (inactive)
O=C(NCc1ccco1)C1(c2ccc(Cl)cc2)CCCC1 | 3.15% (inactive)

SMILES | inhibition
COc1ccccc1CCNC(=O)C1CCN(c2nc(C)cc(C)n2)CC1 | -3.97% (inactive)
CN(C)CCNC(=O)c1ccc(-c2cn3c(-c4ccc(Oc5ccccc5)cc4)cnc3cn2)cc1 | 1.51% (inactive)
Cc1nc2ccc(C(=O)N3CCN(C(=O)C(C)(C)C)CC3)cc2n1C1CCCC1 | -2.3% (inactive)
Cc1ccc(CSc2nnc(SCC(=O)NN=Cc3cc(Br)ccc3F)s2)cc1 | -1.85% (inactive)
CCCC(=O)N1CCC1(C)C(=O)NCc1ccc(C(C)C)cc1 (configuration not stated) | 0.789% (inactive)
COC(=O)c1ccccc1-n1cc(COC(=O)NCCc2ccccc2)nn1 | -1.58% (inactive)
CCc1nc2ccc(C(=O)NCCNC(C)=O)cn2c1N(CC)Cc1cccc(Br)c1 | 1.25% (inactive)
O=C(NS(=O)(=O)c1cccs1)[C@H]1O[C@@H](n2ccc(=O)[nH]c2=O)[C@H](O)[C@@H]1O | 0.413% (inactive)
C=CCNCCCCOc1ccccc1 | 73.8% (active)
COc1ccc(S(=O)(=O)/N=C2\C=C(NS(=O)(=O)c3ccccc3)C(=O)c3ccccc32)cc1 | 116% (active)
CCN(CC)S(=O)(=O)c1ccc(N2CCOCC2)c(NC(=O)C(C)Oc2ccc(F)cc2)c1 (configuration not stated) | -1.83% (inactive)
Clc1ccc(-n2c(SC/C=C/c3ccccc3)nnc2-c2ccco2)cc1 | 1.46% (inactive)
O=C(CN1CCCc2ccccc21)NCc1ccc(F)cc1 | 0.199% (inactive)
CCc1nc2c(OCCOc3ccccc3)cccn2c1N(C)C(=O)c1ccc(OC)cc1 | -0.87% (inactive)
C=CCn1c(=NC(=O)c2ccc(S(=O)(=O)N3CCCC3)cc2)sc2cc(NC(C)=O)ccc21 | 96.1% (active)
CN(CCc1ccccc1)C(=O)Cn1nc(-c2ccccc2)ccc1=O | 4.36% (inactive)
O=C(/C=C/c1ccc(Cl)cc1Cl)NCc1ccco1 | 57.4% (active)
c1csc(-c2nnc(SCc3nc4ccccc4[nH]3)o2)c1 | -7.8% (inactive)
CC(C)NC(=O)C1(C)CCCCCN1C(=O)c1ccc(-c2ccccc2)cc1 (configuration not stated) | -1.44% (inactive)
CN(C(=O)CCN1C(=O)/C(=C/c2ccccc2F)SC1=S)C1CCS(=O)(=O)C1 (configuration not stated) | -1.43% (inactive)
CCn1c2ccccc2c2cc(NC(=O)CSc3nnc(-c4ccccc4)n3-c3ccc(C)cc3)ccc21 | 0.529% (inactive)
C=CCNC(=O)CCCOc1cccc(C)c1 | -2.74% (inactive)
Cc1nc([N+](=O)[O-])cn1CC(=O)Nc1ccc(Cl)cc1 | -0.868% (inactive)

SMILES | inhibition
O=C1Nc2cc(C(=O)N3CCC(N4CCCCC4)CC3)ccc2S/C1=C\c1ccccc1 | 50.2% (active)
Oc1ccc(CNc2ccccc2O)cc1 | 85.7% (active)
CC(=O)Nc1ccc(-c2ccnc3c2CC(C(=O)NC(C)C)O3)cc1 (configuration not stated) | -0.999% (inactive)
CC(=O)N1CCCN(C2=Nc3ccccc3Sc3ccccc32)CC1 | 0.906% (inactive)
CCOc1cc(NC(=S)NCCCOC)c(OCC)cc1NC(=O)c1ccco1 | 1.89% (inactive)
CCC(=O)N1CCc2cc(S(=O)(=O)CCC(=O)N3CCN(c4ccccc4F)CC3)ccc21 | -2.83% (inactive)
O=C(NCCCn1ccnc1)C1CCCN(S(=O)(=O)c2cc(Cl)ccc2Cl)C1 (configuration not stated) | -2.69% (inactive)
COc1cc(C(C)=O)ccc1OC(C)C(=O)Nc1ccc(S(=O)(=O)N2CCCC2)cc1 (configuration not stated) | -0.04% (inactive)
O=C(NN=Cc1ccc(N2CCOCC2)cc1)c1cc2ccccc2cc1O | -0.134% (inactive)
CCNC(=O)C1(C)CCN(C(=O)c2ccccc2)C1 (configuration not stated) | -2.2% (inactive)
COc1ccc(-c2cc(NC=O)c3ncc(-c4cc(OC)c(OC)c(OC)c4)n3c2)c(OC)c1 | 2.63% (inactive)
Cc1c(NC(=O)Nc2ccccc2)cccc1[N+](=O)[O-] | -2.18% (inactive)
CCOc1ccccc1C(=O)Nc1cccc(C(=O)Nc2cc(C)ccn2)c1 | 1.28% (inactive)
CC(=O)c1cc(-c2ccccc2)n(CCC(=O)NC2CCCCCC2)c1C | 1.47% (inactive)
CN(C)C(=O)N1CCN(C(=O)[C@@H](Cc2ccccc2)NC(=O)[C@H]2O[C@@H](n3ccc(N)nc3=O)[C@H](O)[C@@H]2O)CC1 | -3.38% (inactive)
CCC(=O)N1CCc2cc(S(=O)(=O)NC(C(=O)N3CCc4ccccc4C3)C(C)C)ccc21 (configuration not stated) | 59.8% (active)
O=C(Cn1cc(C(F)(F)F)ccc1=O)Nc1ccc2c(c1)OCCO2 | 58% (active)
O=C(CSc1nnc(COc2ccccc2)n1-c1ccc(Cl)cc1)Nc1ccc2c(c1)OCO2 | -1.07% (inactive)
O=C(CNC(=O)c1ccccc1)Oc1ccc([N+](=O)[O-])cc1 | 53.4% (active)
CCC(NC(=O)C1C2C=CC3(CN(Cc4ccccc4)C(=O)C13)O2)c1ccccc1 (configuration not stated) | -0.276% (inactive)
O=C(Nc1cc(F)cc(F)c1)OC1CCC12CCC(c1ccccc1)CC2 (configuration not stated) | -4.2% (inactive)
O=C(CSc1nc2c(c(=O)[nH]1)CCCC2)N1CCCCC1 | -1.56% (inactive)
COc1ccc(-n2c(SCC(=O)Nc3ccccc3-c3ccccc3)nnc2-c2cccnc2)cc1 | 3.15% (inactive)

SMILES | inhibition
C=CCn1c2c(c3ccccc31)CCC2 | 1.47% (inactive)
CCN1CCN(C(=O)C2CCCN(S(=O)(=O)c3ccc(OC)c(OC)c3)C2)CC1 (configuration not stated) | -0.758% (inactive)
C=CCc1cccc2cc(C(=O)NC3CCCC3)c(=O)oc12 | -2.76% (inactive)
COc1ccc(C(C)NC(=O)C23CC4CC(CC(C4)C2)C3)cc1 (configuration not stated) | 0.365% (inactive)
COc1ccccc1C(=O)CSc1nnc(-c2ccccn2)n1-c1ccccc1 | -4.28% (inactive)
CN(C)S(=O)(=O)c1cccc(C(=O)N/N=C\c2ccco2)c1 | 3.26% (inactive)
CCOC(=O)C(=O)N(Cc1ccccc1)c1ccccc1C(=O)Nc1cc(OC)ccc1OC | 3.11% (inactive)
Cc1cc(=O)[nH]c(N/N=C/c2c(C)nn(-c3ccccc3Cl)c2Cl)n1 | 69.3% (active)
COc1ccc(-n2c(SCC(=O)NC3CCCC3)nnc2-c2ccncc2)cc1 | 7.3% (inactive)
C/C(=N\O)C1(C)N(O)C(C)(C)C(c2ccc(Br)cc2)=[N+]1[O-] (configuration not stated) | -1.39% (inactive)
Cc1ccccc1-n1nc(C)c2c1N=C1C(Cl)=CC(Cl)=CN1C2c1ccc(C(=O)O)cc1 (configuration not stated) | 51.3% (active)
Cc1ccc(NC(=O)C(C)Sc2nc(C)cs2)cc1 (configuration not stated) | -1.63% (inactive)
COc1cccc(-c2cc3nc(NCc4ccccc4OC)n(C)c(=O)c3s2)c1 | -2.63% (inactive)
CN(CCOc1ccccc1)Cc1nc2cc(Cl)ccc2c(=O)[nH]1 | -1.91% (inactive)
COc1cccc(-c2cc(CNC(=O)[C@@H](Cc3ccccc3)NC(=O)[C@H]3O[C@@H](n4cnc(C(N)=O)n4)[C@H](O)[C@@H]3O)no2)c1 | -0.483% (inactive)
Cc1cccc(N=Nc2c(C)[nH]n(-c3ccccc3)c2=O)c1 | 9.54% (inactive)
O=S(=O)(c1ccccc1)N1CCC(c2nc3ccccc3o2)CC1 | -2.44% (inactive)
CCOC(=O)c1ccccc1OC(=O)Oc1ccccc1C(=O)OCC | -0.93% (inactive)
O=C(O)c1ccccc1/C=N/Nc1ccc(S(=O)(=O)Nc2ccc(Cl)cc2)cc1[N+](=O)[O-] | 14.9% (inactive)
CCN1CCCC1CNC(=O)c1ccc2c(c1)NC(=O)/C(=C\c1ccccc1F)S2 (configuration not stated) | 21.8% (inactive)
COc1ccc(CCNC(=O)CSc2nc3c([nH]2)c(=O)n(C)c(=O)n3C)cc1 | -8.19% (inactive)
CC(=O)Nc1cccc(-c2cc3nc(NCc4cccnc4)n(C)c(=O)c3s2)c1 | -4.37% (inactive)
COc1ccc(CNC(=O)c2nnn(CC(=O)Nc3cc(C)cc(C)c3)c2N)cc1 | 0.097% (inactive)
